Measurements: PubChem BioAssay (NCATS)
Results filed as inconclusive are left out. Calls of active or inactive are those of the source. The call rests on the fitted dose curve; in most records, active means well fitted cell-killing curve with a large enough effect; inconclusive means small, poorly fitted or top-dose-only effect, or effect the other way; inactive means flat fitted curve, though single readings scatter.

How the values were obtained:
Test in all cases: Primary qHTS to identify gynecologic anti-cancer compounds using libraries of approved drugs and bioactive compounds (AID 1345084); further: nearly all actives have a fitted effect of over 55% in size
CASKI = details: Gynecologic cancer cell panel viability, ATPlite luminescence, 48 h; series mostly up to 57.5 µM
Procedure, shortened: (§1)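 Five-point cytotoxicity, 48 h drug exposure at 37 C, 5% CO2, on cells seeded 16 h beforehand. ATP content read by ATPlite luminescence.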

Es-2 = details: Gynecologic cancer cell panel viability, ATPlite luminescence, 48 h; series mostly up to 57.5 µM
Procedure, shortened: as §1

HeLa = details: Gynecologic cancer cell panel viability, ATPlite luminescence, 48 h; series mostly up to 57.5 µM
Procedure, shortened: as §1

Hek293T = details: Gynecologic cancer cell panel viability, ATPlite luminescence, 48 h, control line for the selectivity index; series mostly up to 57.5 µM
Procedure, shortened: as §1

JEG-3 = details: Gynecologic cancer cell panel viability, ATPlite luminescence, 48 h; series mostly up to 57.5 µM
Procedure, shortened: as §1

OV90 = details: Gynecologic cancer cell panel viability, ATPlite luminescence, 48 h; series mostly up to 57.5 µM
Procedure, shortened: as §1

PA-1 = details: Gynecologic cancer cell panel viability, ATPlite luminescence, 48 h; series mostly up to 57.5 µM
Procedure, shortened: as §1

SKOV3 = details: Gynecologic cancer cell panel viability, ATPlite luminescence, 48 h; series mostly up to 57.5 µM
Procedure, shortened: as §1

Tov-21-G = details: Gynecologic cancer cell panel viability, ATPlite luminescence, 48 h; series mostly up to 57.5 µM
Procedure, shortened: as §1

Tov112D = details: Gynecologic cancer cell panel viability, ATPlite luminescence, 48 h; series mostly up to 57.5 µM
Procedure, shortened: as §1

Measured: Potency

COC(=O)C1=CO[C@@H](O)[C@@H]2C(CO)=CC[C@H]12
inactive: all assays above

CSCC[C@H](NC(=O)[C@H](Cc1c[nH]c2ccccc12)NC(=O)CCNC(=O)OC(C)(C)C)C(=O)N[C@@H](CC(=O)O)C(=O)N[C@@H](Cc1ccccc1)C(N)=O
inactive: all assays above

CCc1cc(S(=O)(=O)O)c2cc(C(C)C)cccc1-2
inactive: all assays above

COCCc1ccccn1
inactive: all assays above

O=C(O)CCCC[C@@H]1SC[C@@H]2NC(=O)N[C@@H]21
inactive: all assays above

COc1ccc(CCC(C)=O)cc1
inactive: all assays above

Cc1cccc(C)c1NC(=O)c1cc(S(N)(=O)=O)c(Cl)cc1O
inactive: all assays above

Cc1onc(-c2c(Cl)cccc2Cl)c1C(=O)Cl
inactive: all assays above

CCCCOCCOC(=O)c1cccnc1
inactive: all assays above

OC1(c2ccccc2)CCNCC1
inactive: all assays above

O=C(CCCCCCCCC#CI)Oc1ccccc1
inactive: all assays above

O=C1c2ccccc2CCc2ccccc21
inactive: all assays above

CCCCOC(=O)CCCCCCCCC(=O)OCCCC
inactive: all assays above

CCCC(=O)O[C@]1(C(=O)CC)CC[C@H]2[C@@H]3CCC4=CC(=O)CC[C@]4(C)[C@H]3[C@@H](O)C[C@@]21C
inactive: all assays above

CC(=O)N(c1onc(C)c1C)S(=O)(=O)c1ccc(N)cc1
inactive: all assays above

C/C(=C(/OCCOc1ccc(Cl)cc1)c1ccc(Cl)cc1Cl)n1ccnc1
inactive: all assays above

CC(C)N(CCC(=O)c1ccc2ccccc2c1)Cc1ccccc1
inactive: all assays above

CCc1cc2cc(OC)c(OC)cc2c(Cc2ccccc2)n1
inactive: all assays above

COC(=O)C1=C(C)NC(COC(N)=O)=C(C(=O)OC(C)C)C1c1cccc(Cl)c1Cl (stereo not given)
inactive: all assays above

Nc1nc(=O)n([C@@H]2O[C@H](CO)[C@@H](O)[C@@H]2F)cc1I
inactive: all assays above

CCCCCC1Nc2cc(C(F)(F)F)c(S(N)(=O)=O)cc2S(=O)(=O)N1 (stereo not given)
inactive: all assays above

CC(C)(C)C(O)/C=C/c1ccc2c(c1)OCO2 (stereo not given)
inactive: all assays above

O=C(CCCCC(=O)Nc1c(I)cc(I)c(C(=O)O)c1I)Nc1c(I)cc(I)c(C(=O)O)c1I
inactive: all assays above
